These results are taken from PubChem BioAssay (Tox21).

Assay [1] is described as follows: qHTS assay for small molecule agonists of the p53 signaling pathway (AID 651631; calls by dose curve; note: nearly all actives have a fitted effect of over 15% in size; note: potency is the fitted concentration of half-maximal effect). A digest of the protocol: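 p53RE-bla HCT-116 cells; compounds 16 h, 37 °C; LiveBLAzer B/G FRET substrate 2 h RT; fluorescence intensity read-out, qHTS format.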
Assay [2] in a line: qHTS assay for small molecules that induce genotoxicity in human embryonic kidney cells expressing luciferase-tagged ATAD5 (AID 651632). Note: nearly all actives have a fitted effect of over 15% in size. A digest of the protocol:
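Test compounds were delivered by pin tool onto HEK293T reporter cells (2,000/well) expressing ATAD5 fused to luciferase. After 16 hr at 37C, 5% CO2, Amplite was added for 30 min at room temperature and luminescence was measured.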

Assay [3] is described as follows: qHTS assay for small molecule agonists of the p53 signaling pathway - cell viability (AID 651633; calls by dose curve; note: nearly all actives have a fitted effect of over 30% in size; note: potency is the fitted concentration of half-maximal effect). A digest of the protocol:
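p53RE-bla cells were treated with compound for 16 hours at 37 C. Cytotoxicity was then measured as CellTiter-Glo luminescence after 30 min at room temperature.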

The nature of assay [4]: qHTS assay for small molecules that induce genotoxicity in human embryonic kidney cells expressing luciferase-tagged ATAD5 - cell viability (AID 651634; calls by dose curve; note: nearly all actives have a fitted effect of over 25% in size; note: potency is the fitted concentration of half-maximal effect). A digest of the protocol:
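Quantitative high-throughput format. HEK293T cells expressing ATAD5 fused to luciferase were plated at 2,000 cells/well and treated 15.5 hr with compound versus DMSO. Viability was determined by fluorescent live-cell protease substrate, 30 min at 37C.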

Assay [5] is described as follows: qHTS assay for small molecule disruptors of the mitochondrial membrane potential - cell viability (AID 720634; calls by dose curve;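 note: human HepG2 liver cancer cells; nearly all actives have a fitted effect of over 20% in size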). A digest of the protocol: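 Same-well counter-screen: following the MMP dye addition, CellTiter-Glo was added to 1 hr compound-treated HepG2 cells and luminescence read after 30 min at room temperature.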
A short description of assay [6]: qHTS assay for small molecule disruptors of the mitochondrial membrane potential (AID 720635). Note: potency is the fitted concentration of half-maximal effect. A digest of the protocol:
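HepG2 cells exposed to compound 1 hr at 37C, then Mito-MPS dye 30 min. Ratio read of aggregate (540/590 nm) versus monomer (490/535 nm) fluorescence.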

A short description of assay [7]: qHTS assay to test for compound auto fluorescence at 590 nm (red) in HepG2 cells (AID 720674). A digest of the protocol: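 HepG2 cells, 2,000 per well in MEM with 10% FBS, attached overnight at 37 C, then got 23 nL compound or DMSO. After 1 hr at 37 C, 5% CO2, red fluorescence was read at 540/590 nm against Rose Bengal sodium as reference.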
The nature of assay [8]: qHTS assay to test for compound auto fluorescence at 535 nm (green) in HepG2 cells (AID 720675).
A short description of assay [9]: qHTS assay to test for compound auto fluorescence at 460 nm (blue) in HEK293 cells (AID 720678). A digest of the protocol:
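Intrinsic compound fluorescence is recorded in live HEK293 cultures after overnight incubation at 37C, 5% CO2, using excitation 405 nm and emission 460 nm. Values are referenced to triamterene.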

Assay [10] can be described thus: qHTS assay to test for compound auto fluorescence at 590 nm (red) in HEK293 cells (AID 720679). A digest of the protocol: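 Red autofluorescence, HEK293 cells: 2,000 cells/well; attach 4-5 hr 37C; add 23 nL cpd or DMSO; incubate o/n 37C 5% CO2; read Ex540/Em590; Rose Bengal sodium reference.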
A short description of assay [11]: qHTS assay to test for compound auto fluorescence at 535 nm (green) in HEK293 cells (AID 720680).
Assay [12] in a line: qHTS assay to test for compound auto fluorescence at 460 nm (blue) in HEK293 cell free culture (AID 720681). A digest of the protocol:
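Compounds were added to cell-free DMEM with 10% FBS and fluorescence read directly. The blue channel used 405 nm excitation and 460 nm emission, with triamterene as the reference fluorophore.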

The nature of assay [13]: qHTS assay to test for compound auto fluorescence at 535 nm (green) in HEK293 cell free culture (AID 720682). A digest of the protocol:
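Cell-free medium (DMEM, 10% FBS) receives compound or DMSO by pintool. Plate read directly at Ex 485/Em 535 nm. Signal converted to fluorescein equivalency.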

Assay [14] in a line: qHTS assay to test for compound auto fluorescence at 590 nm (red) in HEK293 cell free culture (AID 720683). A digest of the protocol:
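Cell-free wells of DMEM with 10% FBS received compound, and intrinsic fluorescence was read at excitation/emission 540/590 nm. Values expressed as equivalence to Rose Bengal sodium.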

The nature of assay [15]: qHTS assay to test for compound auto fluorescence at 590 nm (red) in HepG2 cell free culture (AID 720684). A digest of the protocol:
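Rose Bengal sodium served as the reference for red signal. Test compounds were dispensed into serum-containing MEM (10% FBS) without cells, and plates were read at 540/590 nm.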

A short description of assay [16]: qHTS assay to test for compound auto fluorescence at 460 nm (blue) in HepG2 cell free culture (AID 720685). A digest of the protocol: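 Cell-free plates of MEM plus 10% FBS received 23 nL compound or DMSO vehicle; blue-channel (405/460 nm) intensity scored against triamterene as reference fluorophore.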
Assay [17] can be described thus: qHTS assay to test for compound auto fluorescence at 535 nm (green) in HepG2 cell free culture (AID 720686).
Assay [18] can be described thus: qHTS assay to test for compound auto fluorescence at 460 nm (blue) in HepG2 cells (AID 720687). A digest of the protocol: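 HepG2 cells in MEM with 10% FBS, attached overnight at 37 C, were exposed to compound or DMSO for 1 hr at 37 C, 5% CO2. Blue fluorescence was read at 405/460 nm, with triamterene as reference fluorophore.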
Assay [19] has as its target Glucocorticoid receptor (Homo sapiens) (UniProt P04150). Description: qHTS assay to identify small molecule agonists of the glucocorticoid receptor (GR) signaling pathway (AID 720691; active = well fitted activation curve with a large enough effect in the signal ratio in the repeat runs, not every such curve was filed as active; the % refers to the signal ratio). As to conditions: GR-bla HeLa, beta-lactamase reporter ratio, 18 h; activation: at 62.4 µM (top of the series). A digest of the protocol:
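A HeLa cervical cancer line expressing GR and a glucocorticoid response element-driven beta-lactamase gene is treated with compounds for 18 h; LiveBLAzer B/G FRET substrate is then applied and fluorescence read.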

The target is the same in assay [20]. Put plainly: qHTS assay to identify small molecule antagonists of the glucocorticoid receptor (GR) signaling pathway (AID 720692; active = well fitted inhibition curve with a large enough effect in the signal ratio in the repeat runs, not every such curve was filed as active; the % refers to the signal ratio; note: potency is the fitted concentration of half-maximal effect). A digest of the protocol:
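GRE-bla HeLa line, dex-stimulated (5 nM final). Compound exposure 18 h, 37 C. Beta-lactamase FRET read after 2 h RT substrate.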

Records with an inconclusive call do not appear. The source made the active and inactive calls. Unless noted, calls come from the whole dose curve; as a rule, active = well fitted curve in the direction sought with a large enough effect in the repeat runs; inconclusive = weak or mixed curves; inactive = no such curve, though single readings can be large; an effect the other way counts as inactive or inconclusive. Residues, ends and D or L forms follow the SMILES beside them.

Glucocorticoid receptor (Homo sapiens), sequence (P04150 whole entry, looked up): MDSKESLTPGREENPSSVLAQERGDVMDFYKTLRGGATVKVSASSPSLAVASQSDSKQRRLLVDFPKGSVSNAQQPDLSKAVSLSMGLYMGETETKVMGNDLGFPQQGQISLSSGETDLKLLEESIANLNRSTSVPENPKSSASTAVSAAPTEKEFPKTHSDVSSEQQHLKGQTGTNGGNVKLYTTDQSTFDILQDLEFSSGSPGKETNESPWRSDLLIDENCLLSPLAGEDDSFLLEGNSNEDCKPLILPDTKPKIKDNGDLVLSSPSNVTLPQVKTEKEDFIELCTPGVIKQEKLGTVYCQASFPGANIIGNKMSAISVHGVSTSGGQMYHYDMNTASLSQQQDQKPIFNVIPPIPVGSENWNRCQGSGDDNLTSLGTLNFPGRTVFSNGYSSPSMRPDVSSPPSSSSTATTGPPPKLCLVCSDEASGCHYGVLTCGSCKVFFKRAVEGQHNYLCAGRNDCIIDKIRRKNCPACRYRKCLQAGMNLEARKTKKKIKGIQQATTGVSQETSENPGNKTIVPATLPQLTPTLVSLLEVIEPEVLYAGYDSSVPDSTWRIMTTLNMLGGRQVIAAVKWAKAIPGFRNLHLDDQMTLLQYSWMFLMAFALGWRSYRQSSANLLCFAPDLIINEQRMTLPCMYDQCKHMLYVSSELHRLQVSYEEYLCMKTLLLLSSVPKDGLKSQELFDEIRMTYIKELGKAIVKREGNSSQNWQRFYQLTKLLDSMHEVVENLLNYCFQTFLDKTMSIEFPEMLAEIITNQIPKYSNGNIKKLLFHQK

With `CC(=O)Nc1ccc(OC(C)=O)cc1`, the Potency entry in assay [1], in assay [2], in [3], in assay [4], in assay [5] and in assay [6] was “inactive” throughout. Further, the Potency result in assay [8], in assay [9], in assay [12], in assay [16], in assay [17] and in assay [18] was “inactive” each time. Besides, the Potency result in [19] and in [20] was “inactive” throughout. In addition, the compound was classed as inactive in [7], in [10], in assay [11], in assay [13], in assay [14] and in assay [15].
Regarding `O=C(O)/C=C/C(O)c1ccc(Cl)cc1` (centres undefined), the Potency entry in assay [1], in assay [2], in assay [3], in [4], in [5] and in [6] was “inactive” throughout. The Potency entry in assay [8], in [9], in [12], in assay [16], in assay [17] and in [18] was “inactive” throughout. In addition, the Potency result in assay [19] and in assay [20] was “inactive” each time. Also, the compound was classed as inactive in assay [7], in assay [10], in assay [11], in assay [13], in [14] and in [15].
Take `O=C1c2ccccc2C(=O)C1c1ccc(F)cc1`: the Potency entry in [1], in [2], in assay [3], in assay [4], in assay [5] and in assay [6] was “inactive” throughout. For the same compound, the Potency result in assay [8], in [9], in [12], in assay [16], in assay [17] and in assay [18] was “inactive” in each case. Further, the Potency entry in [19] and in assay [20] was “inactive” throughout. Also, the result in assay [7], in assay [10], in assay [11], in assay [13], in assay [14] and in assay [15] was inactive.
Consider `C[C@H](NCCc1ccc(O)cc1)[C@H](O)c1ccc(O)cc1`, for which the Potency result in assay [1], in assay [2], in assay [3], in [4], in assay [5] and in [6] was “inactive” each time. For the same compound, the Potency result in assay [8], in assay [9], in assay [12], in assay [16], in assay [17] and in assay [18] was “inactive” each time. The Potency result in assay [19] and in [20] was “inactive” each time. Also, the compound was classed as inactive in assay [7], in [10], in assay [11], in assay [13], in [14] and in assay [15].
For `C=C1C(=C/C=C2\CCC[C@]3(C)[C@@H]([C@H](C)CCCC(C)C)CC[C@@H]23)C[C@@H](O)C[C@@H]1O`, the Potency in [1] was 29.8 µM (active); in assay [3] it was 29.8 µM (active); in assay [4], 23.7 µM (active); in assay [6] it was 29.8 µM (active); in [20], 8.49 µM (active). Besides, the Potency result in assay [2], in assay [5], in assay [8], in assay [9], in assay [12] and in assay [16] was “inactive” each time. Further, the Potency entry in assay [17] and in assay [18] was “inactive” throughout. Besides, the outcome in assay [7], in assay [10], in [11], in assay [13], in [14] and in assay [15] was inactive.
As to `CO/N=C(\C(=O)N[C@@H]1C(=O)N2C(C(=O)O)=C(COC(C)=O)CS[C@H]12)c1csc(N)n1` (stereo in doubt), the Potency result in assay [1], in [2], in assay [3], in assay [4], in assay [5] and in assay [6] was “inactive” throughout. The Potency result in [8], in assay [9], in [12], in [16], in [17] and in assay [18] was “inactive” in each case. The Potency entry in [19] and in assay [20] was “inactive” in each case. Further, the compound was classed as inactive in assay [7], in assay [10], in assay [11], in assay [13], in assay [14] and in assay [15].
Turning to `CCCCCCOC(=O)c1cccnc1`, the Potency entry in [1], in assay [2], in assay [3], in [4], in [5] and in assay [6] was “inactive” throughout. In addition, the Potency entry in [8], in [9], in [12], in [16], in [17] and in [18] was “inactive” in each case. Further, the Potency entry in assay [19] and in [20] was “inactive” each time. Besides, the compound was classed as inactive in [7], in [10], in [11], in assay [13], in assay [14] and in assay [15].
Regarding `CC(C)[C@H](NC(=O)[C@H](CC(=O)O)NC(=O)[C@H](CCCCN)NC(=O)[C@@H](N)CCCN=C(N)N)C(=O)N[C@@H](Cc1ccc(O)cc1)C(=O)O` (H-RKDVY-OH), the Potency entry in assay [1], in assay [2], in assay [3], in [4], in assay [5] and in assay [6] was “inactive” in each case. Moreover, the Potency result in assay [8], in assay [9], in [12], in assay [16], in [17] and in [18] was “inactive” each time. Besides, the Potency entry in assay [19] and in assay [20] was “inactive” each time. The compound was called inactive in [7], in assay [10], in assay [11], in assay [13], in assay [14] and in [15].
